Screening results: PubChem, several laboratories
tim10-1 inh: tim10-1 yeast growth inhibition | actives 2.2% (n = 330,000) | inhibition, % at 20 µM | S. cerevisiae tim10-1 ts strain growth, BacTiter-Glo, 24 h | AID 463190;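 active means inhibition of at least 40%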;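 further: mutant grown at 25 °C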
tim23-1 inh: growth inhibitors of tim23-1 mutant yeast; inhibition, % at 20 µM; S. cerevisiae tim23-1 growth, BacTiter-Glo luminescence, 24 h; actives 1.3% (n = 330,000);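 active means growth inhibition of the mutant yeast at or above 50%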;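 further: temperature-sensitive mutant grown at 25 °C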
PfHsp90 set2: reduces growth (ATP signal) of yeast expressing P. falciparum Hsp90; S. cerevisiae expressing PfHsp90, BacTiter-Glo ATP, 48 h; yeast lacking PDR1 and PDR3 efflux regulators; inhibition, % at 9.4 µM; actives 0.32% (n = 310,000); AID 504621;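 active means every replicate shows inhibition above about 80%, whatever the replicate mean, limit read from the data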
TIM10 inh: TIM10 yeast growth inhibition | actives 1.4% (n = 330,000) | S. cerevisiae TIM10 strain growth, BacTiter-Glo luminescence, 24 h | inhibition, % at 10 µM;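 active means inhibition of 40% or more at the single tested concentration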;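 further: wild-type TIM10 isogenic control strain grown at permissive 25 °C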
NLRP3 yeast inh: inhibitors of NALP3 inflammasome in yeast; inhibition, % at 10 µM; Yeast reconstituted NLRP3/ASC/caspase-1, beta-gal luminescence, 24 h; actives 0.39% (n = 330,000); AID 2825;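 active means inhibition of 50% or more; inactive means inhibition below 50%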
tim10-1 conf: tim10-1 yeast growth inhibition, confirmed | AID 463213 | shares compounds with tim10-1 inh | inhibition, % at 20 µM | S. cerevisiae tim10-1 ts strain growth, BacTiter-Glo, 24 h | actives 56% (n = 7,400);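 active means inhibition of yeast growth at or above a set limit in either of two repeat tests at 20 µM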;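 further: tim10-1 mutant grown at permissive 25 °C to find synthetic lethal compounds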
Of the large screens only hits and unclear results are named; the others gave an inactive call (follow-up assays come after a bar, where shown). Most compounds without a hit are left out; they make up all but 3.7% or so of the library.

CCCN1C(=O)S/C(=C/c2ccc(N3CCOCC3)o2)C1=O	tim10-1 inh 41 | tim10-1 conf 38
Cn1c(=O)n(C)c2cc(N3CCCCC3)c(NC(=O)c3cccc(Cl)c3)cc21	tim10-1 inh 42.0 | tim10-1 conf inactive
Cc1c(NCc2ccncc2)cccc1C(=O)O	none
COc1ccc(-c2cc(-c3ccccc3)c(C#N)c(SCC(=O)Nc3ncc(C)s3)n2)cc1	tim10-1 inh 42.5 | tim10-1 conf inactive
CN1C(C(=O)Nc2ccc(OC(F)(F)F)cc2)=CC(c2cccs2)=NS1(=O)=O	tim10-1 inh 41 | tim10-1 conf 39
COc1ccc(OC)c(C(=O)CSc2nnc(-c3cccnc3)n2C)c1	none
CCOC(=O)C1CCCN(C(=O)c2ccc(CS(=O)(=O)c3ccc(C)cc3)o2)C1 (stereo unspecified)	none
COc1ccc(CNC(=O)C2CCCN2C(=O)NCc2ccccc2)cc1 (stereo unspecified)	none
O=C(O)CN1C(=O)/C(=C/c2ccc(N3CCCCC3)o2)SC1=S	none
CCN(CC)S(=O)(=O)c1ccc(N2CCOCC2)c(NC(=O)c2c3c(nc4ccccc24)CCC3)c1	none
O=C1C=C(c2ccc3[nH]ccc3c2)CCC1	none
CN(C(=S)Nc1ccc(Oc2ccccc2)cc1)C1CCCCC1	tim10-1 inh 40.3 | tim10-1 conf inactive
OCC1CCCN(c2nc(CN3CCCCC3)nc3scc(-c4ccccc4)c23)C1 (stereo unspecified)	tim10-1 inh 40 | tim10-1 conf inactive
O=C(Nc1nnc(SCc2ccccc2F)s1)C1=COCCO1	none
O=C(NN1C(=O)c2cc(Br)ccc2NC1c1ccccc1Cl)c1ccncc1 (stereo unspecified)	none
COc1ccccc1N1CCN(C(=O)c2ccc(CSc3ccccc3)cc2)CC1	tim10-1 inh 40.1 | tim10-1 conf 40.5
O=c1nc(/C=C/c2ccc(-c3ccc(F)cc3)o2)cc(C(F)(F)F)[nH]1	tim10-1 inh 47 (no result: PfHsp90 set2) | tim10-1 conf 31
CC1C(=O)C(C)C(c2ccc(Br)cc2)NC1c1ccc(Br)cc1 (stereo unspecified)	tim10-1 inh 48.2 | tim10-1 conf inactive
Cc1cc(Nc2ccc(C)c(Br)c2)n2nc(C)nc2n1	none
CCOc1ccccc1N1CCN(C(=S)NCc2ccccc2)CC1	tim10-1 inh 43.8 | tim10-1 conf inactive
CC(C)OC(=O)c1cccnc1SCC(=O)N(C)c1ccccc1	none (no result: PfHsp90 set2)
Cc1ccc(CCC(=O)Nc2ccc(N(C)C)cc2)o1	none
COc1ccccc1C1CCN(C(=O)c2ccc(C(C)(C)C)cc2)CC1	tim10-1 inh 40.8 | tim10-1 conf 33.3
COc1ccc(S(=O)(=O)N2CCN(c3ccccc3OC)CC2)cc1	tim10-1 inh 43.4 | tim10-1 conf 34.5
Cc1cccc(C(=O)NCc2nnc(SCC(=O)Nc3nncs3)n2C)c1	none
O=C(O)Cc1sc(Nc2ccccc2)nc1-c1ccc(Cl)cc1	tim10-1 inh 40.4 | tim10-1 conf inactive
Oc1ccc(Oc2ncc(Cl)cc2Cl)cc1	tim10-1 inh 40.2 | tim10-1 conf 33.8
O=C(OCCc1ccccn1)c1cccc([N+](=O)[O-])c1	none (no result: tim10-1 inh, tim23-1 inh, TIM10 inh, NLRP3 yeast inh)
CN1CCN(c2ccccc2/C=C2/C(=O)Nc3ccccc32)CC1	none
CCOC(=O)c1sc(Nc2cccc(C)c2C)nc1C	tim10-1 inh 43 (no result: PfHsp90 set2) | tim10-1 conf 32
N#C/C(=C\c1cccc(O)c1)C(=O)N1CCCCC1	none
Cc1ccc(N=C2C(=O)Nc3ccc(C)c(Br)c32)cc1	tim10-1 inh 41.4 | tim10-1 conf 29.9
Cc1ccccc1NC(=O)c1cc(N)ccc1N1CCCCC1	tim10-1 inh 41.3 (no result: PfHsp90 set2) | tim10-1 conf 31.8
CCOc1ccccc1NC(=O)c1ccccc1NC(=O)c1ccco1	none
S=c1[nH]nc(-c2ccco2)n1/N=C/C=C/c1ccccc1	tim10-1 inh 40.6 | tim10-1 conf 30.5
O=C(CN1CCOCC1)N/N=C/c1c(O)ccc2ccccc12	tim10-1 inh 46.4 | tim10-1 conf inactive
COc1ccc(/C=N/NC(=O)c2ccc3c(c2)OCCO3)cc1[N+](=O)[O-]	none
COc1ccc(/C=C/C(=O)O)cc1S(=O)(=O)N1CCCCC1	none
CCC(C)(C)n1nnnc1C(c1ccc(C)cc1)N1CCC(C)CC1 (stereo unspecified)	tim10-1 inh 40.9 | tim10-1 conf 35.6
COC(=O)C1(Cc2cc(-c3ccccc3)no2)CCN(C(=O)OC(C)(C)C)CC1	tim10-1 inh 43.2 | tim10-1 conf 34.4
Cc1ccccc1NS(=O)(=O)c1cc(C(=O)NCCC2=CCCCC2)ccc1C	tim10-1 inh 40 | tim10-1 conf inactive
CCC1CN(C(=O)NCc2ccc(C)cc2)c2ccccc2O1 (stereo unspecified)	none
Cc1ccc(N(CC(=O)Nc2cc(C)cc(C)c2)S(=O)(=O)c2c(C)noc2C)cc1	none
Cc1cccc(C)c1NC(=S)NCCSc1ccc(Cl)cc1	tim10-1 inh 42 | tim10-1 conf inactive
COc1ccc(S(=O)(=O)N2CCOC23CCN(S(=O)(=O)c2ccc(C)cc2)CC3)cc1	tim10-1 inh 46 | tim10-1 conf inactive
CSc1ncccc1-c1nc2ccccc2[nH]1	none
COc1ccccc1N1CCN(C(=O)c2ccc(-c3ccccc3)cc2)CC1	tim10-1 inh 40.7 | tim10-1 conf inactive
N/C(=N\OC(=O)N1CCOCC1)c1ccccc1	none
CCn1c(=O)n(CC)c2cc(N3CCCC3)c(NC(=O)c3cccc(OC)c3)cc21	tim10-1 inh 46.6 | tim10-1 conf inactive
CCOc1ccc(C(CC(=O)O)n2cnnn2)cc1 (stereo unspecified)	none
Cc1ccccc1NS(=O)(=O)c1cc(C(=O)N2CCc3ccccc3C2)ccc1C	tim10-1 inh 42 (no result: PfHsp90 set2) | tim10-1 conf 33
Cc1[nH]c2ccccc2c1C(C[N+](=O)[O-])c1cccc(O)c1 (stereo unspecified)	none (no result: PfHsp90 set2)
CC(C)(C)NC(=O)CSc1ncnc2c1nnn2Cc1ccccc1Cl	tim10-1 inh 48 | tim10-1 conf inactive
COc1cccc(-c2noc(N)c2C#N)c1	tim10-1 inh 52 | tim10-1 conf 44
O=C(O)CN1CCN(Cc2ccc(F)cc2)C1=O	none
O=C(Nc1ccc(F)cc1)C1=CC(=O)N2CCN=C2S1	none (no result: PfHsp90 set2)
N/C(=N\OC(=O)c1ccccc1[N+](=O)[O-])c1cccnc1	none (no result: PfHsp90 set2)
O=C(c1ccoc1)N1CCC2(CC1)Oc1ccc(F)cc1C(=O)C21CC(c2ccc(Cl)cc2)=NO1 (stereo unspecified)	none (no result: PfHsp90 set2)
COC(=O)C1=C(C)N(Cc2ccccc2)C(=NCc2ccccc2)N[C@H]1c1cccc(F)c1	none
CN(C)c1ccc(/C=N/NC(=O)C(=O)/C=C2\NC3(CCCC3)Cc3ccccc32)cc1	tim10-1 inh 42 | tim10-1 conf inactive
CCOc1ccc(NC(=S)c2ccc3ccccc3n2)cc1	none
